# D1 agonist: human D1 receptor agonism; P21728; HEK293 T-REx D1 cells, calcium flux, agonist mode; activation, % at 2 µM; 360,000 tested, 1% active; also: 0% is about no effect
# Target sequence (P21728 whole entry, looked up): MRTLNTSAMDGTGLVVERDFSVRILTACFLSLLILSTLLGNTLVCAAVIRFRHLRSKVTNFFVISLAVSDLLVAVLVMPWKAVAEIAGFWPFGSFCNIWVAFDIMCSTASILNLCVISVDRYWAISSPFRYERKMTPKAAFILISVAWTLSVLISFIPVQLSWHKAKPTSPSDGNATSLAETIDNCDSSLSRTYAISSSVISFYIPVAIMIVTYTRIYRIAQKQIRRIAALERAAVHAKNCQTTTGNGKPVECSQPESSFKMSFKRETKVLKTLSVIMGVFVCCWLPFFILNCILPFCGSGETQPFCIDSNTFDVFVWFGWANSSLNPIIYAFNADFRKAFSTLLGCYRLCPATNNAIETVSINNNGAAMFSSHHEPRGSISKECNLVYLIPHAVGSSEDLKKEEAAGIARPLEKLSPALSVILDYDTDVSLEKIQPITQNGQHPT
#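 Inducible HEK293 T-REx D1 cells, force-coupled to calcium signalling, were plated at 4000 cells/well with tetracycline and held overnight at 30 C. After no-wash calcium dye loading, compound-evoked calcium rise over 180 s flagged agonists.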
# TRHR enhancer: TRH receptor (human) allosteric enhancement; P34981; TRHR cells, fluo-8 calcium fluorescence, EC20 TRH enhancement; enhancement, % at 2 µM; 360,000 tested, 0.66% active; AID 493056; in the data active = enhancement above about 30%; also: 0% is about no effect
#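 Enhancer read-out: after compound pinning and an initial kinetic agonist-mode read, an EC20 of TRH (10 nM final) was injected and fluo-8 calcium signal (Ex 480/Em 530) followed at 1 s/cycle for 100 cycles in TRHR-expressing cells.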
# D1 antag: antagonists of human D1 dopamine receptor; AID 504652; 360,000 tested, 3.2% active; HEK293 TREx D1 cells, calcium flux, dopamine EC80; hits give low values; activity change, negative = inhibition, % at 10 µM; P21728; in the data active = activity change below about -30%; also: % is scaled to controls: 0 for no effect and ±100 for the full control effect
#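 Using tetracycline-induced force-coupled D1 Hek293 cells and a calcium dye, signals were followed for 180 s after compound, then for 180 s after EC80 dopamine, to detect inhibitors.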
# TRHR ag: activates the human TRH receptor; P34981; TRHR cells, calcium flux fluo-8, FDSS agonist mode; activation, % at 2 µM; 360,000 tested, 0.18% active; AID 493084; also: 0% is about no effect
#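 Steps: seed TRHR cells overnight; add fluo-8 no-wash Ca dye, RT 30 min–1.5 h; record 10 s baseline; pin-transfer compounds; monitor fluorescence 1 cycle/s for the agonist window. Calcium increases flag candidate agonists.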
# D1 potentiator: potentiators of human D1 dopamine receptor; HEK293 TREx D1 cells, calcium flux, dopamine EC20 potentiation; 360,000 tested, 0.036% active; potentiation, % at 10 µM; P21728; in the data active = potentiation above about 30%; also: 0% is about no effect
# Numbers without * were called inactive. Only some compounds are listed: those with a hit (about 4.7% of all), similar ones and a draw of the others. Rule as the data show it, unless noted: active = activation above about 30%; inactive = the rest.
SMILES,D1 agonist,TRHR enhancer,D1 antag,TRHR ag,D1 potentiator
COc1ccc(CC(=O)Oc2cc(C)ccc2C)cc1,12.7,-6.4,-7.7,0.5,-0.6
Cc1cccc(NS(=O)(=O)c2ccc3c(c2)CC(C)N3C(=O)C2CCC2)c1C (stereo not drawn),13.4,-2.3,-33.6*,2.5,-3.0
O=C(NCCc1ccccc1)C(c1ccccc1F)N(C(=O)c1csnn1)C1CC1 (stereo not drawn),-3.2,17.1,-5.1,0.1,-0.2
COc1ccccc1C(=O)NC1CC2CCC(C1)N2Cc1ccccc1 (stereo not drawn),-0.5,9.2,-49.9*,0.0,-11.7
CCOC(=O)c1c(C)n(-c2ccc(C)cc2)c2ccc(O)c(CN(C)C)c12,33.9*,1.9,-23.5,0.1,-11.2
Cc1ccc2c(C)c(C(=O)N(C)C(C)c3ccon3)oc2c1C (stereo not drawn),2.1,0.9,-39.3*,0.0,-0.9
Cc1ccc2nc(N(CCCN(C)C)C(=O)CN3C(=O)c4ccccc4C3=O)sc2c1,44.2*,0.8,-19.7,2.6,-15.2
CCN(CC)c1ccc(NS(=O)(=O)c2ccc(-c3coc(C)n3)cc2)c(C)c1,0.1,-5.4,-33.6*,-0.9,-5.7
CCOc1ccc(CCNC(=O)COC(=O)c2ccc(S(=O)(=O)N3CCCC3)cc2)cc1OCC,3.9,1.0,-37.5*,0.1,-3.5
COCCCNC(=O)CCc1c(C)c2cc3c(C)coc3cc2oc1=O,7.3,1.0,-56.5*,-0.5,-3.5
NS(=O)(=O)c1ccc(CCNC(=O)c2ccc3nc(CCc4ccccc4)oc3c2)cc1,-0.1,-6.6,7.9,0.1,-3.5
Cc1cc(N2CCCC2)ccc1/C=C1/C(=O)N(C)C(=S)N1C,35.8*,-6.9,4.1,10.8,-4.1
N#Cc1c(C(F)(F)F)cc(-c2ccc(F)cc2)nc1SCC(=O)O,3.6,18.2,-2.3,0.3,-3.9
COC(=O)COc1ccc(S(=O)(=O)Nc2ccc3c(c2)OCCO3)cc1Cl,11.0,3.5,-32.5*,0.5,-6.8
COc1cccc(CNC(=O)CCNS(=O)(=O)c2cccc3nonc23)c1,-3.6,-2.6,-7.6,14.4,-5.8
Cc1ccc(S(=O)(=O)N(CC(=O)O)Cc2ccco2)cc1,2.0,-3.7,6.1,0.6,26.1
O=C1CN(C(=O)COc2ccc(Cl)cc2)C(c2ccc(F)cc2)c2cc(Cl)ccc2N1 (stereo not drawn),6.0,-2.2,-29.9,0.6,1.1
COc1cccc(/C=N/NC(=O)CNC(=O)c2ccncc2)c1O,2.2,14.1,-41.3*,0.7,0.0
Cc1ccc(S(=O)(=O)NC(Cc2ccccc2)C(=O)O)cc1 (stereo not drawn),2.2,-1.6,-8.5,0.4,0.8
CCc1ccc(NC(=O)c2ccc3c(c2)c(C)c(C)n3Cc2ccccc2)cc1,1.0,-0.1,13.1,0.3,-4.0
O=C(NCc1ccccc1)C1CCCN(S(=O)(=O)c2ccc(F)cc2)C1 (stereo not drawn),3.2,36.0*,3.3,-0.2,-2.6
COc1ccc(C)c2sc(N(CCCN(C)C)C(=O)c3ccc4c(c3)OCCO4)nc12,66.4*,-2.1,-21.0,-0.3,-13.4
CCc1ccc(N(CC(=O)NC2CC2)S(=O)(=O)c2ccc(C)cc2)cc1,0.6,-5.7,-42.7*,-0.2,-6.5
CCOC(=O)c1ccc(NC(=S)N(CCCN2CCN(CC)CC2)Cc2cccs2)cc1,49.0*,5.8,-29.7,-0.1,-7.3
CCOc1cc(C=O)cc(Br)c1OCC(N)=O,2.0,-2.3,-6.0,0.9,-1.6
SMILES,D1 agonist,TRHR enhancer,D1 antag,TRHR ag,D1 potentiator
CCOc1ccc(Sc2cc(C(=O)NCc3ccccc3Cl)c3ccccc3n2)cc1,3.9,10.6,-36.5*,1.4,-2.5
O=C(NCCCN1CCCCC1)c1ccc2c(=O)n(CCc3ccccc3)c(=O)[nH]c2c1,0.7,1.3,-45.9*,1.5,-7.8
COC(=O)c1ccc(Cl)cc1NC(=O)N(C)CCc1c(C)nn(C)c1C,-1.1,-6.3,0.5,1.2,0.7
COCCn1c(C)cc(C(=O)CSc2cc(C)c3ccccc3n2)c1C,2.1,-6.1,-38.1*,-1.1,-8.0
CCOc1ccc(NC(=O)C2=NN(c3ccccc3)C(=O)CC2)cc1S(=O)(=O)N1CCCCC1,5.4,-3.4,-35.4*,0.5,-1.1
CCOC(=O)c1ccc(NC(=O)CCc2c(C)nc3c(-c4ccc(F)cc4)c(C)nn3c2C)cc1,1.7,11.7,-1.6,0.5,-4.0
CCOC(=O)c1cnc2ccc(Cl)cc2c1Nc1ccc(S(=O)(=O)Nc2ncccn2)cc1,0.1,6.5,6.9,0.0,-5.5
COc1ccc(C(=O)c2cnc3cc4c(cc3c2C)OCO4)cc1,-0.3,-14.7,-30.2*,-1.1,0.6
Cc1c(/C=N\NC(=O)c2ccc(F)cc2)cnn1C,0.6,0.0,-21.8,0.3,1.6

# Bioassay records as filed in PubChem BioAssay.
